Rows were chosen to be rich in hits. Some 5% of all compounds tested hit in one or more screens of this group.
ALR inh – blocks human ALR sulfhydryl oxidase activity | P55789 | purified ALR, DTT oxidation, H2O2 HRP-luminol luminescence | inhibition, % (no concentration beside the values) | actives 3.8% (n = 290,000);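 active means mean replicate inhibition above about 79%, with every replicate also reaching it, limit read from the data; inconclusive means only one of the two criteria met; inactive means mean below limit and not every replicate reaching it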
Target sequence (P55789 whole entry, looked up): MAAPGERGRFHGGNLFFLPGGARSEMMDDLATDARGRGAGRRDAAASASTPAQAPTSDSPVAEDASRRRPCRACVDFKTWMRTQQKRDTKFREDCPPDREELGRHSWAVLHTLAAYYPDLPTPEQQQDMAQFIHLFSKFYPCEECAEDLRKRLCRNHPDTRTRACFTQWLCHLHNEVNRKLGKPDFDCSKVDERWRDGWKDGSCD
CHT allo act – allosterically activates the human high affinity choline transporter | Q9GZV3 | CHT-expressing cells, membrane potential dye, choline EC20; hits give high values; LV-AA mutant CHT in HEK293 cells | B-score at 10 µM | actives 0.49% (n = 310,000);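 active means initial fluorescence not abnormally high and integrated response B-score, plate-corrected, over 3 SD above library mean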
CHT inh – inhibits the human high affinity choline transporter; B-score at 10 µM; actives 0.86% (n = 310,000); AID 488975; Q9GZV3; CHT-expressing cells, membrane potential dye, choline response; hits give low values;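 active means B-score over 3 SD under the library average, and starting fluorescence ratio not unusually high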;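 further: choline stimulus applied at its EC90 after an EC20 pre-addition; B-score computed on integrated fluorescence ratio after choline addition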
PREPL inh – inhibits the human prolyl oligopeptidase-like enzyme; actives 0.68% (n = 320,000); AID 2751; inhibition, % at 5.96 µM; Q4J6C6; recombinant PREPL, fluorescence polarization activity-based probe; in the data active means inhibition above about 43%;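 further: 0% = enzyme with DMSO and 100% = wells lacking enzyme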
AI-2 QS mod – Vibrio harveyi AI-2 quorum sensing modulation | AID 2094 | Vibrio harveyi JMH597 AI-2 luminescence/OD600 ratio, 9 h; hits give low values; strain lacks LuxN and CqsS sensors; 0 = neutral-control median | activity change, % at 7.5 µM | actives 0.4% (n = 300,000); in the data active means activity change below about -75%, passing the limit was not always enough; inconclusive means no clear call, values can overlap the other calls;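 further: luminescence divided by OD600 gain over 9 h not by final OD600 alone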
CHT activ conf – confirmation of human choline transporter (CHT) activators | shares compounds with CHT allo act | CHT-expressing cells, membrane potential dye fluorescence (FDSS); % of choline EC20–EC90 response window; HEK293 expressing CHT LV-AA mutant; choline added at its EC20 | AID 504833 | actives 91% (n = 2,500) | activation, % at 10 µM;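 active means primary screen active, with duplicate mean activation above negative control mean plus 3 SD, cut at about 11% in these data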
HEK293 MP dye – activity in parental HEK293 cells lacking CHT; actives 62% (n = 2,500); membrane potential dye fluorescence (FDSS); measured after EC20 choline addition; ratio readout change at 10 µM, hits read low; shares compounds with CHT allo act;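 active means duplicate-averaged ratio beyond 3 SD from buffer wells, up or down, though filed actives are nearly all decreases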
Starred values were filed as active, the others as inactive; i = inactive; u = inconclusive; x = no result shown.

SMILES	ALR inh	CHT allo act	CHT inh	PREPL inh	AI-2 QS mod	CHT activ conf	HEK293 MP dye
CCOC(=O)c1c(Nc2ccc(Cl)cc2)sc(/C=C2\C=Nc3ccccc32)c1O	4	i	i	15	0	x	x
Cc1noc(C)c1C(=O)OCC(=O)Nc1cc(Cl)ccc1Oc1ccccc1	1	6.7*	i	-2	12	28*	i
CCC(C)NC(=O)c1ccc(-n2c(=S)[nH]c3ccccc3c2=O)cc1 (stereo unspecified)	-7	i	i	10	14	x	x
CC1CCN(S(=O)(=O)c2ccc(NC(=O)C3CSC4(C)CCC(=O)N34)cc2)CC1 (stereo unspecified)	-8	i	i	-2	33	x	x
Cc1ccccc1NC(=O)CCS(=O)(=O)c1cccc2nonc12	x	i	i	26	-4	x	x
CCCCN(CC)C(=S)Nc1ccc2nc(N3CCN(C)CC3)cc(C)c2c1	x	i	i	15	15	26*	-26*
C#CCOCCOCCOCCNc1nc(N2CCN(C(=O)CCCCCCCCCCNC(=O)[C@H](CCCCN)n3cc(C)nn3)CC2)nc(N2CCN(C(=O)CCCCCCCCCCNC(=O)[C@@H]([C@H](C)O)n3cc(C)nn3)CC2)n1	-5	i	i	36	x	2	-40*
Cc1ccc(NCC(=O)c2ccc([N+](=O)[O-])cc2)cc1	48	6.4*	i	12	19	11*	-23*
CCCCNC(=O)c1cc2c(=O)n(CC)c3ccccc3c2s1	x	i	i	3	5	x	x
O=C(CC12CC3CC(CC(Br)(C3)C1)C2)NC1CCCC1	x	i	i	2	2	x	x
CCCCN(CC(=O)Nc1c(C)cccc1CC)C(=O)SCC	-9	9.1*	i	-3	18	13*	i
Fc1ccc(C(c2nnnn2Cc2ccco2)N2CCN(C3CCCCC3)CC2)cc1 (stereo unspecified)	-6	i	i	24	10	31*	i
CCc1cc2c(CN3CCN(CCO)CC3)cc(=O)oc2cc1O	2	i	i	-2	19	37*	-30*
O=C1c2cccc3cccc(c23)C(=O)N1CCN1CCN(CC(O)COc2ccccc2)CC1 (stereo unspecified)	0	i	i	-16	18	-1	i
O=[N+]([O-])c1cccc(/C=N/Nc2nccnc2Cl)c1	19	6.2*	i	9	21	41*	-37*
CCn1c(=S)sc2c(=O)n(CC(=O)Nc3cccc(OC)c3)c(C)nc21	-3	i	i	15	11	x	x
CCCCCCCCc1nc(SC(C)C(=O)O)n[nH]1 (stereo unspecified)	0	i	i	-6	20	x	x
CCOC(=O)c1sc(NC(=O)Cc2ccccc2OC)nc1C	3	i	i	-4	-3	15*	i
Cc1c(N=c2scc(-c3ccccc3)n2C)c(=O)n(-c2ccccc2)n1C	69	i	i	-4	-6	x	x
COc1ccc(-c2c[n+]3c(n2-c2ccc(C)cc2)CCCCC3)cc1	-4	12*	i	7	15	13*	i
CN1CCC(N(C)C(=O)/C(C#N)=C/c2ccccc2)CC1	0	i	i	x	25	x	x
C(=N\n1cnnc1)/c1ccc2ncccc2c1	x	8*	i	12	15	67*	-80*
NCCCC[C@H]1CN=C(N)N1CCCCC1CCCCC1	-1	11*	i	13	-3	47*	-51*
COc1c2occc2c(OC)c2c(=O)cc(C)oc12	5	i	i	-1	19	34*	-38*
N#CC1(Cc2ccc([N+](=O)[O-])cc2)c2ccccc2C=CN1C(=O)c1ccccc1 (stereo unspecified)	2	i	i	-16	0	27*	i
SMILES	ALR inh	CHT allo act	CHT inh	PREPL inh	AI-2 QS mod	CHT activ conf	HEK293 MP dye
O=C(O)CC1(CC(=O)Nc2cc(F)ccc2Cl)CCCCC1	0	i	i	8	19	x	x
Cc1cc(=O)n(C)c(=O)n1CCCCCCN1CCCC1	-1	i	i	15	15	44*	-34*
COc1ccccc1N1CCN(/N=C/c2cccc(O)c2)CC1	51	i	i	14	14	x	x
CC1CCc2sc(C(=O)NNC(=O)c3ccncc3)cc2C1 (stereo unspecified)	x	i	i	20	-4	x	x
CC1=C(c2ccccc2)SC2=NCCN21	9	i	i	x	17	55*	-56*
CCN(CC)CCNc1cc(C)nc2c1C(=O)C(=O)C=C2N1CCCCC1	8	7.3*	i	14	7	65*	-66*
Cc1ccc2nc(C)c(C(=O)N/N=C/c3cccc([N+](=O)[O-])c3)cc2c1	9	i	i	-4	7	x	x
COC(=O)c1ccc2c(c1)C(C)(C)C(/C=C/c1ccc(OC)c(OC)c1OC)=[N+]2C	39	6.5*	i	-468	15	59*	-65*
CC(C)(C)OC(=O)NCCCCCc1nnc(SCc2cccc(F)c2)o1	-4	8.3*	i	8	4	-2	i
CCc1nc(SCC(=O)Nc2cc(C)ccc2OC)c2c(C)c(C)sc2n1	x	i	i	12	15	x	x
CCOc1ccc(NS(=O)(=O)c2ccc(NC(=S)NC(C)=O)cc2)cc1	-13	i	i	-5	9	x	x
Cc1ccc(S(=O)(=O)c2cn(C)c3cc(N4CCN(C)CC4)c(F)cc3c2=O)c(C)c1	-3	9.1*	i	0	3	74*	-84*
C[C@@H](C(=O)NC1CCN(Cc2ccccc2)CC1)N1C(=O)N2CCc3c([nH]c4ccccc34)[C@@]2(C)C1=O	2	i	i	16	3	x	x
Cc1cc(C)c2cc3c(N)c(C(=O)N4CCc5ccccc5C4)sc3nc2c1	-2	6.4*	i	22	36	-7	i
CCCC(c1nnnn1Cc1ccco1)N1CCN(c2cc(Cl)ccc2C)CC1 (stereo unspecified)	-11	6.7*	i	13	x	35*	i
C=CC[n+]1c(-c2ccc(OC)c(OC)c2)csc1NNC(=O)Nc1ccccc1	36	i	i	16	11	8	i

Screens deposited in PubChem BioAssay by several laboratories.
